Most compounds without a hit are left out; they make up all but 7.3% or so of the library.
ELG1 genotox: qHTS screen for small molecules that induce genotoxicity in human embryonic kidney (HEK293T) cells expressing luciferase-tagged ELG1. Potency, µM (doses to about 46 µM), inactives show top-dose activity change, positive = activation, hits mostly activators. HEK293T ELG1-luciferase reporter, luminescence, 16 h. actives 1.3% (n = 330,000); note: % of control where 0% means no effect; nearly all actives have a fitted effect of over 60% in size
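Screening used a luciferase reporter fused to human ELG1 in HEK293T cells. Luminescence was read on a CCD plate imager after 16 hr exposure and 30 min ONE-Glo incubation.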
uPA generation: qHTS for Inhibitors of Cell Surface uPA Generation | cell surface uPA generation assay, qHTS | Potency, µM (series often up to 38.3 µM), without a hit: top-dose activity change, negative = inhibition, most hits filed as inhibitors | actives 0.31% (n = 330,000) | AID 540303, 2011; active = well fitted inhibition curve with a large enough effect; inconclusive = small, poorly fitted or top-dose-only effect; inactive = no such curve, though single readings can be large or run the other way; tested in mouse RAW 264.7 cells; note: % is set by controls: 0 for no effect and ±100 for the full control effect; nearly all actives have a fitted effect of over 55% in size
NPC1 prom act: qHTS Assay for NPC1 Promoter Activators | Huh7 NPC1 promoter luciferase reporter, 24 h | Potency, µM (highest dose often 9.22 µM), for inactives: at the highest dose activation, actives largely listed as activators | actives 2.4% (n = 320,000) | AID 485313, 2010; note: % of control where 0% means no effect; nearly all actives have a fitted effect of over 60% in size
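Stably transfected Huh7 (NPC1 promoter→luciferase), 1500 cells/well in Opti-MEM + 10% FBS, 2 h settle, then compound 24 h at 37 °C. Luminescence after 10 min with Amplite reagent.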
FLuc modulator: qHTS profiling assay for firefly luciferase inhibitor/activator using purifed enzyme and Km concentrations of substrates (counterscreen for miR-21 project); purified FLuc, Km substrates, luminescence inhibition; actives 6.9% (n = 360,000); Potency, µM (top dose mostly 57.5 µM), for inactives: at the highest dose activity change, negative = inhibition, most hits filed as inhibitors;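 note: plate controls were vehicle for no effect and reference inhibitor for full effect; nearly all actives have a fitted effect of over 55% in size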
Target sequence (P08659 whole entry, looked up): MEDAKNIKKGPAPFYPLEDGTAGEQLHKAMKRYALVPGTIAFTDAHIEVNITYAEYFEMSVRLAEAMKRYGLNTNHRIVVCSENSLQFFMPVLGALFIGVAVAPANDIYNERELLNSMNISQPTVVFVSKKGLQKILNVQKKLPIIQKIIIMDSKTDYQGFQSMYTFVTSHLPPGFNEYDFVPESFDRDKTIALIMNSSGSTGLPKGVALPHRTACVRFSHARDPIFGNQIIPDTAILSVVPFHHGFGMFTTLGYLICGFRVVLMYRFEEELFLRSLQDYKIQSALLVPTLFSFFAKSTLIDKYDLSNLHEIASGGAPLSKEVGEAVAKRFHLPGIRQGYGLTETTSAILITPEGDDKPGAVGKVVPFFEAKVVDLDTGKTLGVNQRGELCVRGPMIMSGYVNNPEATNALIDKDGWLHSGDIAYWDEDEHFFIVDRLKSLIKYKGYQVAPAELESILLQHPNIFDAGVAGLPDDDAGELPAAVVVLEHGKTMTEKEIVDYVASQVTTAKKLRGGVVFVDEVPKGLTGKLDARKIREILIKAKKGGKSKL
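Purified P. pyralis luciferase (10nM final) with 10uM D-luciferin and 10uM ATP (Km levels) in 50mM Tris acetate pH 7.5, 10mM Mg acetate, 0.01% Tween-20, 0.05% BSA; qHTS 6-point titration, ~60 µM downward; luminescence read.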
SMN2 splice enh: qHTS Assay for Enhancers of SMN2 Splice Variant Expression. HEK293 SMN2-luciferase splicing reporter, luminescence, 30-36 h. Potency, µM (series often up to 46.1 µM), for the others: at the top dose activity change, positive = activation, hits mostly activators. actives 2.8% (n = 210,000); note: % of control where 0% means no effect; nearly all actives have a fitted effect of over 55% in size
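HEK293 cells carry an SMN2 […]–luciferase reporter in which exon 7 inclusion puts luciferase in frame. Cells were plated 10-12 h before compound addition, then incubated 30-36 h at 37C. ONE-Glo luminescence was read; sodium butyrate at 4.5 mM final served as control.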
Rab9 promoter act: qHTS Assay for Rab9 Promoter Activators. Huh7 Rab9 promoter-luciferase reporter, luminescence, 24 h. Potency, µM (highest dose often 9.22 µM), for inactives: at the top dose activation, negative = inhibition, most hits filed as activators. actives 2.8% (n = 320,000). AID 485297, 2010; note: % of control where 0% means no effect; nearly all actives have a fitted effect of over 60% in size
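Huh7 reporter line, Rab9 promoter upstream of luciferase. Compound exposure 24 h at 37 °C in reduced-serum medium with 10% FBS. Read-out: luminescence.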
An asterisk follows results filed as active; [ ] = remark or other dose. Unless noted, calls come from the whole dose curve; as a rule, active = well fitted curve in the direction sought with a large enough effect; inconclusive = small, poorly fitted or top-dose-only effect, or another doubt; inactive = no such curve, though single readings can be large; an effect the other way counts as inactive or inconclusive. Potency is the fitted concentration of half-maximal effect.

COc1ccc(/C=N/Nc2nc(-c3cccnc3)nc3ccccc23)cc1OC was read as ELG1 genotox 4%, uPA generation -1%, NPC1 prom act 5%, FLuc modulator 2.1µM* and Rab9 promoter act 7%.
Screening COc1ccc(-c2cc(C(=O)N3CCc4ccccc4C3)no2)cc1 returned ELG1 genotox 24%, uPA generation 7%, NPC1 prom act 1%, FLuc modulator 17µM*, SMN2 splice enh 2% and Rab9 promoter act -4%.
Screening Cc1cc(C)cc(NC(=O)Nc2c[nH]c(=O)[nH]c2=O)c1 returned FLuc modulator 5% and SMN2 splice enh 10%.
Clc1ccc2oc(-c3ccccc3)nc2c1 was read as ELG1 genotox inconclusive, uPA generation 3%, NPC1 prom act -2%, FLuc modulator 2.4µM*, SMN2 splice enh inconclusive and Rab9 promoter act 23%.
CCc1cccc(NC(=O)c2cnn(-c3ccccc3)c2C)c1 was read as ELG1 genotox 1.8µM*, uPA generation inconclusive, NPC1 prom act 0.89µM*, FLuc modulator 2.1µM* and Rab9 promoter act 2.2µM*.
`C=C(C)C(=O)OCCCCCC` gave SMN2 splice enh -1%.
`Cc1ccc(NC(=O)CN2CCN(S(=O)(=O)c3ccc(C(C)C)cc3)CC2)cc1F` gave FLuc modulator 4%.
`CCOc1ccc(-c2nc(C)c(C(C)=O)n2O)cc1` gave ELG1 genotox inconclusive, NPC1 prom act 28%, FLuc modulator 6.7µM*, SMN2 splice enh 13µM* and Rab9 promoter act inconclusive.
For O=C(/C=C/c1ccccc1)NCCOc1ccccc1 the results were ELG1 genotox inconclusive, uPA generation -3%, NPC1 prom act 27%, FLuc modulator 24µM*, SMN2 splice enh inconclusive and Rab9 promoter act inconclusive.
Screening COc1cc(OC)cc(C(=O)Nc2ccc3oc(-c4ccccc4C)nc3c2)c1 returned FLuc modulator -15% and SMN2 splice enh -1%.
For O=S(=O)(Nc1cccc(-c2ccc(N3CCCC3)nn2)c1)c1ccccc1C(F)(F)F the results were FLuc modulator 17µM*.
Cc1cccc(C)c1NC(=O)Cn1c(SCC(=O)NCc2ccccc2)nc2ccccc21 was read as FLuc modulator 2%.
`COc1ccc(Cl)cc1Nc1nc(-c2sc(NC(=O)c3ccco3)nc2C)cs1` gave ELG1 genotox -8%, uPA generation -8%, NPC1 prom act -9%, FLuc modulator inconclusive, SMN2 splice enh -4% and Rab9 promoter act -4%.
Screening Cc1cc(C(=O)COC(=O)CN(C)S(=O)(=O)c2ccc(Cl)cc2)c(C)n1CC1CCCO1 (stereo not drawn) returned ELG1 genotox 1%, uPA generation 0%, NPC1 prom act 9%, FLuc modulator 19µM*, SMN2 splice enh -7% and Rab9 promoter act 1%.
For Cc1cc(NC(=O)c2ccco2)ncc1NC(=O)Cc1ccccc1 the results were ELG1 genotox 17%, uPA generation -1%, NPC1 prom act inconclusive, FLuc modulator 17µM*, SMN2 splice enh 8% and Rab9 promoter act 3.2µM*.
For Clc1cccc(Nc2nc(-c3ccncc3)nc3ccccc23)c1 the results were ELG1 genotox 2%, uPA generation 9%, NPC1 prom act -3%, FLuc modulator -1% and Rab9 promoter act -3%.
For COc1ccc(-c2cc(C(=O)OC(C)C(=O)c3ccccc3)c3cccc(Cl)c3n2)cc1 (stereo not drawn) the results were FLuc modulator 4% and SMN2 splice enh 5%.
CCCS(=O)(=O)N1CC(=O)N(c2cccc(Cl)c2)C(C)(C(=O)NC2CCCCC2)C1 (stereo not drawn) was read as FLuc modulator 2%.
COc1ccc(COc2ccc3c(C)cc(=O)oc3c2)cc1 was read as ELG1 genotox 9.2µM*, uPA generation -2%, NPC1 prom act 2.2µM*, FLuc modulator 5.4µM* and Rab9 promoter act inconclusive.
For COc1ccc2c(c1)[N+](=O)C(/C(C)=N/NC(N)=S)=C(C)[N+]2=O the results were SMN2 splice enh -1%[9.22 µM].
`CCOC(=O)C(=O)Nc1ncc(Cl)s1` gave ELG1 genotox 0%, uPA generation 1%, NPC1 prom act -1%, FLuc modulator -14% and Rab9 promoter act 4%.
Screening CN(C(=O)CSc1ncnc2ccccc12)C1CCCCC1 returned ELG1 genotox inconclusive, uPA generation -8%, NPC1 prom act inconclusive, FLuc modulator 15µM* and Rab9 promoter act 3.5µM*.
`CCCCCC(=O)C(=O)c1ccc(O)cc1O` gave ELG1 genotox 0%, uPA generation 9%, NPC1 prom act -3%, FLuc modulator 2% and Rab9 promoter act -7%.
O=C(Nc1cccc(-c2csc(Nc3ccccc3)n2)c1)c1ccccc1 was read as ELG1 genotox -3%, uPA generation inconclusive, NPC1 prom act inconclusive, FLuc modulator 1.7µM* and Rab9 promoter act inconclusive.
`CC#CCCCC(=O)Nc1ccccc1C(=O)O` gave ELG1 genotox inconclusive, uPA generation -1%, NPC1 prom act inconclusive, FLuc modulator 19µM*, SMN2 splice enh inconclusive and Rab9 promoter act inconclusive.
For Cc1onc(-c2ccccc2Cl)c1C(=O)Nc1nc2c(s1)CCCC2 the results were ELG1 genotox 4%, uPA generation 0%, NPC1 prom act 27%, FLuc modulator 13µM*, SMN2 splice enh 13% and Rab9 promoter act inconclusive.
For COc1ccccc1NC(=O)c1c[nH]c2ccccc12 the results were ELG1 genotox inconclusive, uPA generation 0%, NPC1 prom act inconclusive, FLuc modulator 21µM* and Rab9 promoter act 26%.
For Cc1cc(C(=O)CSc2ccccc2)cc(C)c1O the results were ELG1 genotox inconclusive, uPA generation 5%, NPC1 prom act inconclusive, FLuc modulator 19µM* and Rab9 promoter act 0%.
O=C(COC(=O)c1ccccc1O)NCCC1=CCCCC1 was read as ELG1 genotox 9%, uPA generation -10%, NPC1 prom act 4%, FLuc modulator inconclusive, SMN2 splice enh 9% and Rab9 promoter act 21%.
